Screening data: PubChem, National Center for Advancing Translational Sciences (NCATS)
S2 tox – reduces viability in counter-screen for ATXN expression inhibitors | S2 cells (HEK-293 line with an ATXN2-luciferase reporter) viability, CellTiter-Fluor protease fluorescence, 24 h | Potency, µM (highest dose often 56.7 µM), actives largely listed as cytotoxic | 400,000 tested, 0.49% active; further: nearly all actives have a fitted effect of over 40% in size
HT1080 IDH1KD tx – HT-1080 IDH1 knockdown cell toxicity (counter line). HT-1080 IDH1 knockdown viability, ATP luminescence, 48 h. Potency, µM (series often up to 46.1 µM), inactives show at the top dose activity, negative = toxicity, most hits filed as cytotoxic. 360,000 tested, 2% active;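 further: 0% = DMSO wells and -100% = cell-free medium wells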
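In this qHTS, HT-1080 cells depleted of IDH1 are exposed for 48 h at 37 °C to compound titrations. Toxicity is scored from CellTiter-Glo luminescence, with DMSO as full viability and medium alone as none.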
HepG2 tox – kills HepG2 cells in TGF-b inhibitor counter-screen. HepG2 CAGA-GFP viability, ATP luminescence, 18 h. Potency, µM (top dose mostly 46.1 µM), for the others: at the top dose activity change, negative = cytotoxicity, usual class: cytotoxic. 410,000 tested, 0.76% active. AID 588856
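HepG2 CAGA-GFP cells (1000/well, DMEM with 1% FBS) received compound, then TGF-beta at 500 pg/mL final, and were incubated 18 hours at 37 degrees C. Viability was read by CellTiter-Glo luminescence. Media-only wells were set as complete cell-killing and DMSO as no toxicity.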
TGFb inhibitor – blocks TGF-b signaling | AID 588855 | 410,000 tested, 1.2% active | HepG2 CAGA-GFP TGF-b/SMAD3 reporter, GFP fluorescence, 18 h; TGF-beta stimulated, 500 pg/mL final | Potency, µM (titrated, usually from 46.1 µM), for the others: at the highest dose activity, negative = inhibition, most hits filed as inhibitors; further: on the % scale 0 is the no-effect control and ±100 the full control effect; nearly all actives have a fitted effect of over 65% in size
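Cell-based qHTS in HEPG2 carrying a CAGA-GFP Smad reporter; compounds added before 500 pg/mL final TGF-beta, 18 h incubation at 37 degrees C, GFP fluorescence quantified per cell by imaging cytometry.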
ATXN2 expr inh – ATXN2 expression inhibition; HEK-293 ATXN2-luciferase reporter, luminescence, 24 h; Potency, µM (highest dose often 57 µM), without a hit: top-dose activity change, negative = inhibition, most hits filed as inhibitors; 360,000 tested, 0.72% active; AID 1745845; further: on the % scale 0 is the no-effect control and ±100 the full control effect; nearly all actives have a fitted effect of over 55% in size
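qHTS (up to 57 uM final) was run with 24 h compound exposure of reporter cells at 37 °C. Each well was multiplexed: SteadyGlo luminescence measured ATXN2-luciferase expression after a fluorogenic Gly-Phe-AFC viability readout (25 uM final).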
HT1080-NT tox – kills 2HG-producing HT-1080-NT fibrosarcoma cells | HT-1080-NT fibrosarcoma viability, CellTiter-Glo ATP luminescence, 48 h | Potency, µM (highest dose often 46.1 µM), without a hit: at the top dose activity, negative = less viability, most hits filed as cytotoxic | 360,000 tested, 1.6% active | AID 686970;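 further: NT is the 2HG producing partner of a matched IDH1 knockdown line; 0% = DMSO-treated cells and -100% = media-only wells without cells; nearly all actives have a fitted effect of over 55% in size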
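Luminescent CellTiter-Glo readout after 48 hours of compound exposure at 37 degrees C defined viability of HT-1080-NT cells. Activity was normalized to DMSO wells and cell-free media wells; concentration-response curves were fitted and assigned curve classes.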
* marks the source's active call; other numbers are inactive results; i = inactive; u = inconclusive; x = not tested or not shown; [ ] = another dose, or the depositor's remark. Sampled rows, rich in hits. Any-hit rate of the full collection: about 3.8%. The call rests on the fitted dose curve; in most records, active means well fitted curve in the direction sought with a large enough effect; inconclusive means small, poorly fitted or top-dose-only effect, or another doubt; inactive means no such curve, though single readings can be large; an effect the other way counts as inactive or inconclusive. Potency means the concentration at half of the fitted maximal effect.

SMILES | S2 tox | HT1080 IDH1KD tx | HepG2 tox | TGFb inhibitor | ATXN2 expr inh | HT1080-NT tox
O=C(c1ccco1)N1CCN(C(=O)c2cnn3c2NC(c2cccs2)CC3C(F)(F)F)CC1 (stereo not drawn) | i | 1% | -34% | -11% | -15% | 2%
Cn1c(C(c2cc3ccccc3n2C)c2cc3ccccc3n2C)cc2ccccc21 | x | x | -100% | u | x | x
Cc1ccc2nc(N3CC(=O)Nc4ccccc43)nc(-c3ccccc3)c2c1 | i | 16µM* | -6% | 0% | -18% | 18µM*
COc1ccc(CN2CCc3c([nH]c4ccccc34)C2)cc1Br | u | -18% | -35% | u | x | -15%
O=C(c1cc(-c2ccncc2)nc2ccccc12)N1CCN(c2ccccn2)CC1 | u | 5.6µM* | -18% | 38% | -18% | 7.9µM*
N#C/C(=N\Nc1ccc(Cl)cc1)C(N)=S | u | 2.3µM* | -37% | u | u | 9.2µM*
COc1cc(CNCCc2ccccc2)cc(Br)c1OCC(=O)Nc1ccccc1C | 28µM* | -13% | -116% | u | x | u
O=C(CC1Sc2ccccc2NC1=O)NNc1cc(Cl)ccc1Cl (stereo not drawn) | i | u | -14% | -14% | -27% | u
COC(=O)[C@@]12C[C@@H](CC(=O)N3CCN(C(=O)c4ccco4)CC3)C(=O)N(Cc3cccc4ccccc34)C1=CCC(C)(C)C2 | x | 21µM* | x | x | x | u
CCC(=O)N1CCc2cc(OC)c(OC)cc2C1COc1ccc(C(=O)OC)cc1 (stereo not drawn) | i | u | -26% | 0% | -18% | -7%[9.24 µM]
COc1ccc(OC)c2c(/C=C/c3c(C)[nH]c4ccccc34)ccnc12 | x | x | -96% | u | x | x
COc1cc(C(CCN2CCCC2)c2c(OC)cc(OC)c3c2OC(=O)CC3c2ccc(N(C)C)cc2)cc(OC)c1OC (stereo not drawn) | x | x | 9% | -12% | x | x
CCc1nc2c(OCc3cc(Cl)cc(Cl)c3)cccn2c1N(C)C(=O)CC(C)C | u | u | -52% | u | u | u
CCCSc1nsc(NC(=O)C(c2ccccc2)c2ccccc2)n1 | i | u | 6.3µM* | 18µM* | u | u
Cc1ccc(C(=O)Sc2cccccc2=O)cc1 | x | 1.6µM* | 1.4µM* | 0.89µM* | u | u
Cc1cc(C)cc(C(O)c2ncc(-c3ccccc3Cl)[nH]2)c1 (stereo not drawn) | u | 21µM* | -33% | u | -20% | u
O=C(CCC(=O)N1CC2CCCN2c2ccccc21)NCc1ccccc1F (stereo not drawn) | x | x | -19% | -2% | x | x
COc1ccc(-c2nc(N3CCN(S(=O)(=O)c4ccc(F)cc4)CC3)c3ccccc3n2)cc1 | x | x | -7% | 2% | x | x
O=C1NC(c2cccc(OCc3ccccc3)c2)Nc2ccccc21 (stereo not drawn) | u | 0.58µM* | 1% | u | -11% | u
C/C(=N/NC(=O)c1cccc(C)c1)c1c(O)cc(C)oc1=O | i | -2% | -3% | 27% | 22% | -5%
CCNc1nc(NCC)n2c(SC(C(=O)Nc3cc(Cl)cc(Cl)c3)c3ccccc3)nnc2n1 (stereo not drawn) | x | 1% | -10% | -3% | 25µM* | 0%
O=C(c1ccccc1-c1ccccc1)N1CCN(c2ccccn2)CC1 | i | 6.5µM* | -47% | -26% | -13% | 5.8µM*
CCOC(=O)c1ccccc1NC(=O)CSc1nccn1Cc1ccco1 | x | x | -14% | -11% | x | x
COC(=O)c1ccccc1NC(=O)CCC(=O)N1CCSc2ccccc21 | i | 9% | -29% | -5% | -1% | 7%
Cc1cccc(C)c1NC(=O)C(c1ccc(C(F)(F)F)cc1)n1c(=O)c(-c2cc3ccccc3[nH]2)nc2ccccc21 (stereo not drawn) | x | 21µM* | x | x | x | u
CN1CCc2nc(SCc3ccc(C(C)(C)C)cc3)c(C#N)cc2C1 | i | 11µM* | -40% | -9% | -12% | u
